# Reference: the supplement of paper PMC9135407
# Structures can show the parent of a compound that is named as a salt.
# Tested on: primary human hepatic stellate cells (donor 1)
# Experiment: PSMB2 reference mRNA level vs DMSO (fold); higher = more PSMB2 expression
# Conditions: 48 h
# Method: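 Secondary qRT-PCR screen in primary human HSCs (donor 1), 384-well plates, with compounds dispensed in quadruplicate and incubated for 48 h. Cells-to-CT lysates were used for multiplexed TaqMan qPCR of ACTA2 or COL1A1 with PSMB2 as reference. Fold changes versus DMSO come from a linear model (Ct_gene ~ Ct_PSMB2 + plate + chemical). A hit is defined as COL1A1 and ACTA2 FC <0.5 (FDR <0.05) with PSMB2 between 0.2 and 2.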
row,Compound,PSMB2 reference mRNA level
1,CCCCCCCCCCCCCC(=O)O[C@@H]1[C@@H](C)[C@@]2(O)[C@@H](C=C(CO)C[C@]3(O)C(=O)C(C)=C[C@@H]23)[C@@H]2C(C)(C)[C@]12OC(C)=O [Phorbol 12-myristate 13-acetate] (27.0333 µM),0.829
2,CC[C@H]1CN2CCc3cc(OC)c(OC)cc3[C@@H]2C[C@@H]1C[C@H]1NCCc2cc(OC)c(OC)cc21 [Emetine] (12.0333 µM),0.628
3,CC1=NCCc2c1[nH]c1cc(O)ccc21 [Harmalol hydrochloride dihydrate] (24.4333 µM),0.715
4,CCN(CC)CCO[C@H]1CC[C@@]2(C)C(=CC[C@@H]3[C@@H]2CC[C@]2(C)C(=O)CC[C@@H]32)C1 (33.3333 µM),0.278
5,O=[N+]([O-])/C=C/c1ccc2c(c1)OCO2 (3.7 µM),1
6,Fc1cc(F)c2c(c1)[C@H]1C=CC[C@H]1C(c1cccnc1)N2 (some centres undefined) [Golgicide A] (33.3333 µM),0.431
7,CC(C(=O)OC1CC2CCC(C1)N2C)c1ccc(Br)cc1 (centres undefined) [PG-9 maleate] (33.3333 µM),1.01
8,"CN(C(=O)Cc1ccc(Cl)c(Cl)c1)[C@H](CN1CCCC1)c1ccccc1 [ICI-199,441 hydrochloride] (33.3333 µM)",0.128
9,COc1ccc2[nH]cc(C3=CCNCC3)c2c1 (33.3333 µM),1.01
10,CN1[C@@H]2CC[C@H]1C[C@@H](OC(c1ccc(F)cc1)c1ccc(F)cc1)C2 [3 α-Bis-(4-fluorophenyl) methoxytropane hydrochloride] (33.3333 µM),0.247
11,COc1ccc2c(c[n+](C)c3c4cc5c(cc4ccc23)OCO5)c1OC (6.66667 µM),0.187
12,O=C1C2CCN(CC2)C1(CO)CO (90 µM),0.115
13,C[C@]12CC[C@H](O)C[C@H]1CC[C@@H]1[C@@H]2CC[C@]2(C)[C@@H](C3=CC(=O)OC3)CC[C@]12O [Digitoxigenin] (33.3333 µM),0.954
14,C[C@@H]1O[C@@H](O[C@H]2C[C@@H](O)[C@]3(CO)[C@H]4[C@H](O)C[C@]5(C)[C@@H](C6=CC(=O)OC6)CC[C@]5(O)[C@@H]4CC[C@]3(O)C2)[C@H](O)[C@H](O)[C@H]1O [Ouabain] (33.3333 µM),1.24
15,CC1=C(O)C(=O)C=C2C1=CC=C1[C@@]2(C)CC[C@@]2(C)[C@@H]3C[C@](C)(C(=O)O)CC[C@]3(C)CC[C@]12C [Celastrol] (3.33333 µM),0.633
16,CC1=C(CC/C(C)=C/CCC2=CC[C@H](C3=CC(=O)O[C@H]3O)O[C@H]2O)C(C)(C)CCC1 [Manoalide] (40 µM),1.84
17,O=c1[nH]c2ccccc2n1C1CCN(CCCC(c2ccc(F)cc2)c2ccc(F)cc2)CC1 [Pimozide] (33.3333 µM),0.0111
18,C[C@H](N)Cn1ccc2cc(F)c(Cl)cc21 [Ro 60-0175 fumarate] (33.3333 µM),0.297
19,CO[C@H]1CC[C@@H](O[C@H]2C[C@H]([C@]3(C)CC[C@]4(C[C@H](O)[C@@H](C)[C@@H]([C@@H](C)/C=C(\C)C(=O)[C@H](C)C[C@H](C)C(=O)O)O4)O3)O[C@]3(O[C@@H]([C@H]4O[C@@](O)(CO)[C@H](C)C[C@@H]4C)C[C@@H]3C)[C@@H]2C)O[C@@H]1C [Nanchangmycin] (11.1 µM),0.936
